Bioassay records from PubChem BioAssay.
Hits are enriched below; roughly 9.3% of the tested compounds scored in any of these assays.
HCMV inh: blocks human cytomegalovirus replication; HFF cells, HCMV-luciferase reporter, 72 h; stronger effect = lower value; activity change, negative = inhibition, % at 57.5 µM; actives 4.5% (n = 410,000); in the data active means activity change below about -60%; inconclusive means no clear call, values can overlap the other calls; inactive means above about -39%
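HFF cells seeded 16 h at 37C, treated with compounds, infected with luciferase-reporter HCMV at MOI 1 PFU/cell; luciferase read at 72 h post infection, normalized to buffer-only and Salinomycin controls.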
FMDV inh: antivirals against foot and mouth disease virus. Potency, µM (doses to about 57.9 µM), for inactives: top-dose activity change, negative = inhibition, hits mostly inhibitors. AID 1159524. actives 1.2% (n = 410,000). FMDV antiviral cell-based qHTS; calls by dose curve; tested in HEK293T cells; further: read-out not given here; potency means the concentration at half of the fitted maximal effect; nearly all actives have a fitted effect of over 45% in size
VACV Venus inh: vaccinia inhibition (Venus reporter) | Vaccinia virus Venus reporter expression, fluorescence | Potency, µM (series often up to 36.5 µM), without a hit: top-dose activity change, negative = inhibition, most hits filed as inhibitors | actives 0.46% (n = 330,000); calls by dose curve; tested in A549 cells; further: potency means the concentration at half of the fitted maximal effect; nearly all actives have a fitted effect of over 30% in size
Vaccinia mCherry: vaccinia inhibition (mCherry reporter); Vaccinia virus mCherry reporter infection, fluorescence; Potency, µM (top dose mostly 36.5 µM), without a hit: at the top dose activity change, negative = inhibition, usual class: inhibitors; actives 0.63% (n = 310,000); calls by dose curve; tested in A549 cells; further: potency means the concentration at half of the fitted maximal effect; nearly all actives have a fitted effect of over 35% in size
HCV inh: inhibitors of hepatitis C virus infection. Huh7.5.1 HCVcc-Cre infection, luciferase reporter, 44 h. Potency, µM (doses to about 41.8 µM), for the others: at the top dose activity change, negative = inhibition, hits mostly inhibitors. actives 3.4% (n = 340,000). AID 651820; further: potency means the concentration at half of the fitted maximal effect
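Luciferase read-out (15 sec integration) after a 15 min room-temperature substrate step quantifies HCVcc-Cre infection. Cells, 1,000 per well, had compound added 4 h post-plating, then virus at ~0.5 moi, and were cultured 44 h.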
Sm TGR block: inhibitors of Schistosoma mansoni thioredoxin glutathione reductase; purified TGR, DTNB reduction, TNB absorbance 405 nm; Potency, µM (top dose mostly 114 µM), inactives show top-dose activity change, negative = inhibition, actives largely listed as inhibitors; actives 3% (n = 360,000); further: potency means the concentration at half of the fitted maximal effect; nearly all actives have a fitted effect of over 60% in size
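Kinetic colorimetric format: TGR-catalysed, NADPH-driven DTNB reduction monitored via TNB absorbance. Enzyme dispensed at 20 nM; compound exposure 15 min at room temperature before reaction start.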
* = called active by the depositor; i = inactive; ? = inconclusive; / = no result shown; ! = not confirmed by another sample; [ ] = dose if it differs, or a comment. Unless noted, the call rests on the fitted dose curve; in most records, active means well fitted curve in the direction sought with a large enough effect; inconclusive means small, poorly fitted or top-dose-only effect, or another doubt; inactive means no such curve, though single readings can be large; an effect the other way counts as inactive or inconclusive. On the % scale 0 is the no-effect control and ±100 the full control effect.

SMILES	HCMV inh	FMDV inh	VACV Venus inh	Vaccinia mCherry	HCV inh	Sm TGR block
Cc1ccc(N(Cc2cc3ccccc3[nH]c2=O)S(C)(=O)=O)cc1	29.5	-16.2%	-9.1%	i	-3.2%	0.2%
Cc1ccc(NC(=S)NCc2cccs2)cc1	39.9	41.5%	?	/	-3.7%	?
CCC(C)NC(=O)c1c(N)n(/N=C/c2cccnc2)c2nc3ccccc3nc12 (stereo unspecified)	-2.4	11.7%	/	/	14.1µM*	0.0%
O=C(NCc1ccccc1)c1ccc(CSc2nc3cccnc3n2Cc2cccc(F)c2)cc1	-67.4*	0.0%	-1.9%	-24.4%	/	3.9%
FC(F)(F)c1cnc(C(c2ccccn2)c2ncn[nH]2)c(Cl)c1 (stereo unspecified)	-12.1	-10.3%	?	?	-5.0%	-0.6%
CCOc1nc(-c2ccc(Cl)cc2)nc2ccccc12	124.9	-24.8%	-1.4%	-11.7%	6.4%	3.7%
O=C1NC(=O)C(=Cc2cccc(OCCOc3ccccc3)c2)C(=O)N1	103.5	1.2%	/	/	-0.5%	11.2µM*
Cc1ccc(/C=C/C(=O)c2ccc([N+](=O)[O-])o2)cc1	-79.2*	?	?	-22.9%	0.562µM*	14.1µM*
Cc1ccc2c(c1)C(=O)C(=O)N2Cc1ccc(Br)cc1	-76.3*	0.0%	?	-10.2%	?	/
CCOc1ccc(NC(=O)CSc2nnc(Cn3cnc4ccccc43)n2C)cc1	32.2	-17.0%	-13.2%	/	-10.2%	-7.6%
CCOC(=O)C(=O)C1=C(N2CCOCC2)/C(=C\c2ccc(F)cc2)CC1	?	-7.5%	-6.6%	-3.4%	?	28.2µM*
CCN1CCN(Cc2ccc(NC(=O)c3ccc(C)c(NC(=O)c4ccc5n[nH]nc5c4)c3)cc2C(F)(F)F)CC1	35.7	-0.4%	-19.9%	i	3.1%	4.6%
[O-]/[N+](=C/c1ccc(F)cc1)c1ccccc1	-79.9*	0.0%	/	/	9.1%	0.5%
Cc1cccc(C)c1NC(=O)C(c1ccccc1)N1CCC2(CC1)OCCO2 (stereo unspecified)	28.5	1.5%	-8.3%	-19.3%	10.9%	/
COc1ccccc1N(CC(=O)Nc1cc(C)on1)S(=O)(=O)c1ccc(Cl)cc1	-68.9*	-11.7%	-20.8%	/	-13.0%	-8.6%
Cc1ccc(OCCN2CCN(c3nc(NCc4ccco4)c4ccccc4n3)CC2)cc1	-22.3	-10.1%	?	?	11.2µM*	-17.4%
S=C1SCN(Cc2ccccc2)CN1Cc1ccco1	-16.2	-21.2%	-7.0%	?	/	/
COc1ccc2[nH]c3c(c2c1)CCN1C(=O)C(CC(=O)NCc2cccc(C(F)(F)F)c2)C[C@H](C(=O)N2CCCCC2)[C@@]31C (stereo partly specified)	-9.9	-21.9%	?	?	11.2µM*	/
CNC(=O)c1c(NC(=O)c2ccco2)sc2c1CCCC2	48.4	12.7%	-15.0%	-9.2%	14.1µM*	-21.4%
COC(=O)c1ccccc1NC(=O)c1sc(N)nc1C	-101.3*	-8.2%	0.1%	/	-13.7%	3.1%
Nc1nc(-c2ccccc2)c(CC(=O)O)s1	15.3	0.4%	-11.3%	-14.4%	/	/
N#Cc1ccccc1OCc1cccc(S(=O)(=O)N2CCOCC2)c1	0.0	-6.6%	/	/	-17.6%	-5.7%
COc1cccc(N2CCN(c3nc4ccc(C(=O)c5ccccc5)cc4n4c(C)nnc34)CC2)c1	?	2.1%	-15.2%	-10.6%	/	10.2%
CNC(=O)c1nnsc1S(=O)(=O)c1ccc(Cl)cc1	-93.7*	?	?	?	?	0.282µM*
COc1ccc(-n2c3c(cc(C(=O)N4CCCCC4)c2=O)C(=O)CC(C)(C)C3)cc1	-4.8	11.7%	14.1µM*	?	8.3%	0.8%
SMILES	HCMV inh	FMDV inh	VACV Venus inh	Vaccinia mCherry	HCV inh	Sm TGR block
COc1ccc(OC)c(NC2=C(c3ccccc3)C(=O)c3ccccc32)c1	-62.5*	-20.3%	-14.3%[7.34 µM]	?	/	35.5µM*
Cc1ccc(NC(=O)COC(=O)CCc2c[nH]c3ccccc23)cc1	0.0	-1.7%	-6.7%	i	/	/
Cc1ccc(NC(=O)CN2C(=O)c3ccccc3Sc3ccc(C(=O)N4CCOCC4)cc32)cc1F	-39.5	-10.1%	-8.8%	-2.3%	/	6.8%
CC(NCc1ccccc1O)c1ccccc1 (stereo unspecified)	14.3	10.5%	/	/	7.8%	2.4%
O=C(O)CCc1ccc(-c2ccc(Cl)cc2)n1-c1cccc(C(F)(F)F)c1	18.1	-9.9%	-12.0%	-16.1%	/	25.1µM*
O=C(CN1CCOCC1)N1CCN(c2nnc(-c3ccccc3)c3ccccc23)CC1	50.8	-10.1%	-5.7%	i	-6.1%	?
O=C(NN1C(=O)C2C(C1=O)C1C=CC2C12CC2)c1ccc(Cl)cc1 (stereo unspecified)	21.9	-18.1%	-21.7%	-18.5%	3.5%	0.0%
Cc1cncn1CCc1nc2c3ccccc3nc(SCC(=O)Nc3cccc(Cl)c3)n2n1	-105.0*!	-17.0%	?	-13.1%	?	7.1%
C[C@@H](C[C@@H](O)[C@H](O)C(C)(C)O)[C@@H]1CC[C@]2(C)C3=CC[C@H]4C(C)(C)C(=O)CC[C@]4(C)[C@H]3CC[C@@]12C	0.6	?	11.2µM*	?	-12.3%	-12.6%
CCOC(=O)Cn1c2c(c(=N)c3c1CCC3)CCCC2	?	-15.0%	-15.7%	-8.0%	5.6%	2.9%
CCOc1cc(CN2CCN(S(=O)(=O)Cc3ccccc3)CC2)ccc1OC	-20.1	-16.6%	3.3%	-4.4%	?	8.9%
C/C(=N\Nc1ccc(C(=O)O)cc1)c1ccc(Cl)s1	249.2	-0.4%	/	/	16.0%	-2.2%
Cc1ccc(NC(=O)COc2cccc(Oc3ccccc3)c2)cc1S(=O)(=O)N1CCOCC1	-16.7	-28.9%	-18.7%	?	3.16µM*	2.2%
Cc1ccc(CS(=O)(=O)Cc2ccc(C(=O)N3CCC4(CC3)OCCO4)o2)cc1	8.9	/	-8.2%	-8.9%	10.3%	44.7µM*
Cc1cnn(-c2cc(N/N=C/c3ccccc3Cl)ncn2)c1	-18.1	-11.6%	-12.6%	-14.0%	20.1%	41.9%
COc1ccc2ccccc2c1CNC(=O)CC1C(=O)NCCN1CC(C)C (stereo unspecified)	-21.1	-0.3%	2.6%	-24.2%	?	-18.7%
CC(=O)N1Cc2ccccc2C(C)CC12CCCC2 (stereo unspecified)	26.0	25.1µM*	-11.8%	i	?	9.4%
Cc1ccc(S(=O)(=O)N2CCOCC2)cc1NC(=O)COc1ccccc1Cc1ccccc1	?	?	-22.4%	-19.3%	12.6µM*	/
C=CCNC(=O)c1ccc(-c2ccc([N+](=O)[O-])cc2)o1	?	47.1%	-8.8%	-15.2%	-8.6%	17.8µM*
Cc1ccc(CNC(=O)CCC2CCCN(Cc3cccc4c3OCO4)C2)o1 (stereo unspecified)	13.3	-17.3%	0.6%	?	7.1%	?
O=C(CN1c2cccc3cccc(c23)S1(=O)=O)N1CCN(c2ccccc2)CC1	30.2	?	-24.2%	-4.9%	8.7%	/
CCCCOc1ccc(N2C(=O)C(C)CNC2=S)cc1 (stereo unspecified)	-99.4*	2.8%	2.3%	-11.6%	23.8%	/
COc1ccc(C(=O)O/N=C(\N)c2ccccc2Cl)cc1OC	52.2	19.5%	-14.0%	i	10µM*	-12.5%
